Results filed as inconclusive are left out. Active and inactive are the calls of the source. The call rests on the fitted dose curve.

The text below walks through data of PubChem BioAssay (Tox21).
On the % scale 0 is the no-effect control and ±100 the full control effect; potency means the concentration at half of the fitted maximal effect.

The target of the experiment is 5-hydroxytryptamine receptor 2A (Homo sapiens) (UniProt P28223). Put plainly: 5-hydroxytryptamine receptor 2A (HTR2A) small molecule agonists, cell-based qHTS assay (AID 1963587). Further: nearly all actives have a fitted effect of over 30% in size. To be noted: HTR2A-CHO cells, calcium flux fluorescence, agonist mode; series mostly up to 76.8 µM; activation: at the top concentration. From the text: National Center for Advancing Translational Sciences [NCATS]
Chain of 5-hydroxytryptamine receptor 2A (Homo sapiens) (P28223 whole entry, looked up): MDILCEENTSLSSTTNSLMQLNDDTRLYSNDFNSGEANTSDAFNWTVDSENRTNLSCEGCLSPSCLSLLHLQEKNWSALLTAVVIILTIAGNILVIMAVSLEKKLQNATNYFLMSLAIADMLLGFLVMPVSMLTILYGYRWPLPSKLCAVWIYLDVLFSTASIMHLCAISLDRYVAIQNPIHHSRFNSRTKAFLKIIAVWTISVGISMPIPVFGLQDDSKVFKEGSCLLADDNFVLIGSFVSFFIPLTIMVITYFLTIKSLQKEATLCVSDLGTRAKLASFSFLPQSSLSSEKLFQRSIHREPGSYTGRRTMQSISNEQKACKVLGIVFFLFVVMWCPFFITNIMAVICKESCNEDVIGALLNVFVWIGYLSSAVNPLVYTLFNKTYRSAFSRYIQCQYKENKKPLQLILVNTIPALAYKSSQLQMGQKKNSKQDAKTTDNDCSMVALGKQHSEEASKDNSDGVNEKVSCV
Division of Preclinical Innovation [DPI]
U.S. Environmental Protection Agency [EPA]
National Institutes of Environmental Health Sciences [NIEHS]
National Toxicology Program [NTP]
U.S. Food and Drug Administration [FDA]
The HTR2A receptor is a subtype of the 5-HT2 receptor that belongs to the serotonin receptor family and is a G protein-coupled receptor (GPCR). The HTR2A-CHO cell line stably expressing human 5-hydroxytryptamine receptor 2A (HTR2A) can be used for screening agonists of interactions between 5-HT2 and its ligands. The HTR2A-CHO calcium flux assay is a homogeneous fluorescence-based assay for detecting the intracellular calcium level using FDSS kinetic plate reader system.
HTR2A-CHO cells were dispensed at 2000 cells/3uL/well in 1536-well black-clear bottom plates using a Multidrop Dispenser. After the assay plates were incubated at a 37 C/5% CO2 incubator for 18 h, 3 uL of Dye Loading Buffer was transferred to the assay plate by a Flying Reagent Dispenser. The assay plates were incubated at 37 C for 1h. For agonist mode, 23 nL of compounds dissolved in DMSO, positive controls or DMSO only was transferred to the assay plate by a pin tool. The fluorescence intensity in the plates was measured using FDSS 7000EX kinetic plate reader for 2 min at 1 sec intervals.
On to `CN(C)CCN(C)C`, for which the “activation” value was -0.488% (inactive).

For `C[C@H](CN1CCOCC1)C(C(=O)N1CCCC1)(c1ccccc1)c1ccccc1`, the “activation” value is -3.48% (inactive).

As for `CN(C)CCc1c[nH]c2ccccc12`, the Potency is 0.0109 µM (active).

Take `ClCc1ccccc1Cl`: the “activation” value is -2.47% (inactive).

On to `CCOc1ccc(C(C)(C)COCc2cccc(Oc3ccccc3)c2)cc1`, for which the “activation” value was 2% (inactive).

Consider `CC(C)(C)c1cc([N+](=O)[O-])cc([N+](=O)[O-])c1O`, for which the “activation” value was 14.9% (inactive).

Take `CC(Cc1ccccc1)N(C)Cc1ccco1` (stereo not given): the “activation” value is -6.04% [at 35.6 µM] (inactive).

On to `CCOP(=S)(OCC)SCCl`, for which the “activation” value was -1.89% (inactive).

Consider `CCCCCCCCCCCCCCCCCCn1cc[n+](C)c1`, for which the “activation” value was -5.04% (inactive).

For the molecule `CCC1CCC(=O)O1` (stereo not given), the “activation” value is 0.982% (inactive).

With `CCCCCCBr`, the “activation” value was 3.83% (inactive).

Take `O=C(O)C(F)(F)C(F)(F)C(F)(F)C(F)(F)C(F)(F)F`: the “activation” value was 3.31% (inactive).

`CCCCOCN(C(=O)CCl)c1c(CC)cccc1CC`: the “activation” value is 1.96% (inactive).

As for `O=CNC(N1CCN(C(NC=O)C(Cl)(Cl)Cl)CC1)C(Cl)(Cl)Cl` (stereo not given), the “activation” value was 10.6% (inactive).

Take `O=[N+]([O-])c1ccc2ccc3cccc4ccc1c2c34`: the “activation” value is -2.73% (inactive).

Regarding `Fc1cccc(Cl)c1CCl`, the “activation” value was 0.713% (inactive).

Consider `Cc1cnc2c(C(=O)O)c(Cl)ccc2c1`, for which the “activation” value was 0.191% (inactive).

In the case of `[Cl][Sn]([c]1ccccc1)([c]1ccccc1)[c]1ccccc1`, the Potency is 10.4 µM (active).

In the case of `O=C(CBr)Nc1ccc(Cl)cc1C(=O)c1ccccc1F`, the “activation” value is -16.2% [at 35.6 µM] (inactive).

As for `O=c1[nH]c2ccccc2n1C1CCNCC1`, the “activation” value is -2.98% [at 35.6 µM] (inactive).

As for `CC(=O)[O-].CC(=O)[O-].CC(=O)[O-].[Sb+3]`, the activation is -0.125% [at 2.65 µM] (inactive).

With `S=C=Nc1ccccc1`, the “activation” value was -0.925% (inactive).

For `O=S(=O)(Cl)c1ccccc1`, the “activation” value is -1.93% (inactive).

Turning to `COC1=CC(=O)O[C@@H](/C=C/c2ccccc2)C1`, the “activation” value is -0.668% (inactive).

As for `C=CC(=O)OCCCCOC(=O)C=C`, the “activation” value was -1.4% (inactive).

`ClCCCCCCCl`: the “activation” value was -1.02% (inactive).

In the case of `O=C1CN=C(c2ccccc2)c2cc(Cl)ccc2N1CC1CC1`, the “activation” value was -0.792% (inactive).

Take `CC(C)=CCOc1c2occc2cc2ccc(=O)oc12`: the “activation” value was -7.44% [at 35.6 µM] (inactive).

With `c1ccc2c(c1)[nH]c1cnccc12`, the “activation” value is 1.33% (inactive).

In the case of `CC1COC(Cn2cncn2)(c2ccc(Oc3ccc(Cl)cc3)cc2Cl)O1` (stereo not given), the “activation” value was 3.11% (inactive).

`CC(=O)C(Cl)C(=O)N(C)C` (stereo not given): the “activation” value is -1.79% (inactive).

As for `Cc1cc(C(C)(C)c2cc(C)c(O)c(C)c2)cc(C)c1O`, the Potency is 23.7 µM (active).

Regarding `COP(=S)(OC)Oc1ccc(S(N)(=O)=O)cc1`, the “activation” value was 5.77% [at 35.6 µM] (inactive).

Take `CCOc1cc(OP(=S)(OC)OC)nc(CC)n1`: the “activation” value was -0.952% (inactive).

As for `CCOC(=O)c1ncn2c1CN(C)C(=O)c1c(I)cccc1-2`, the “activation” value was -1.58% [at 35.6 µM] (inactive).

Turning to `CO/N=C(/C(=O)OC)c1ccccc1COc1ccccc1C`, the “activation” value was -0.0548% (inactive).

`CCCN(CCC)CCc1c[nH]c2ccccc12`: the Potency is 0.0043 µM (active).

Take `N#Cc1c[nH]cc1-c1cccc2c1OC(F)(F)O2`: the “activation” value is 0.19% (inactive).

With `O=c1[nH]oc2c1CCNC2`, the “activation” value was 0.767% [at 35.6 µM] (inactive).

With `Cc1ccc([N+](=O)[O-])[c]2c1[O][Hg]2`, the Potency was 23.9 µM (active).
